Several values for one entry are separate records, joined by “and”; a condition that tells them apart may be missing. Equal values may be shown once. ± gives the standard deviation of the averaged measurements. Whole data set: some 1,600 compounds, median “mitochondrial oxygen consumption rate normalised to cell number, Z score over the library” near 0.065, cut for the lowest 2% near -2.2. Many of the other results were omitted from the sample, so the lowest values are more common in it than they were.
Each molecule was assayed on FaDu (assay: mitochondrial oxygen consumption rate normalised to cell number, Z score over the library; higher = higher oxygen consumption (negative = OCR reduction)). Settings: treatment time 24 h; assay medium: 5 mM galactose, 5 mM pyruvate, 4 mM glutamine; 10 µM.
Experimental: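 Primary screen: FaDu cells were incubated 24 h with Pharmakon 1600 / TDI oncology set compounds at 2 or 10 uM. Mitochondrial-specific OCR (basal minus 2 uM antimycin A) was measured on a Seahorse XF96 in assay medium with 5 mM galactose, 5 mM pyruvate and 4 mM glutamine, then corrected for Hoechst cell number and expressed as a Z score […]. Compounds that cut cell number by >66% were excluded. Two repeats.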

SMILES	mitochondrial oxygen consumption rate normalised
CC(C)NCC(O)COc1cccc2ccccc12 (racemic)	-0.291 ± 0.42
CC[n+]1c(-c2ccccc2)c2cc(N)ccc2c2ccc(N)cc21	-2.32 ± 0.27
CS(=O)(=O)Nc1ccc([N+](=O)[O-])cc1Oc1ccccc1	0.196 ± 0.72
COc1cc(NS(C)(=O)=O)ccc1Nc1c2ccccc2nc2ccccc12	-2.77 ± 0.43
CC(=O)Oc1c(C)c(C)c2c(c1C)CCC(C)(CCCC(C)CCCC(C)CCCC(C)C)O2 (stereo not drawn) [alpha-TOCHOPHERYL ACETATE]	-0.281 ± 0.21
O=C1c2ccccc2C(=O)C1c1ccc(Cl)cc1	0.0788 ± 0.46
CC(O)C(=O)[O-].[Na+] (centres undefined)	1.11 ± 0.92
CC(=O)Nc1ccc(S(=O)(=O)Nc2ccc([N+](=O)[O-])cc2)cc1	1.45 ± 0.4
NCCCS(=O)(=O)O	-0.855 ± 0.32
C#CCC(Cc1cnc2nc(N)nc(N)c2n1)c1ccc(C(=O)N[C@@H](CCC(=O)O)C(=O)O)cc1 (some centres undefined) [Pralatrexate]	0.0598 ± 0.75
Nc1ccc(S(=O)(=O)O)cc1.Nc1ccc(S(=O)(=O)O)cc1.[Zn]	1.04 ± 0.43
C[C@@H]1O[C@@H](OC[C@H]2O[C@@H](Oc3c(-c4ccc(OCCO)c(OCCO)c4)oc4cc(OCCO)cc(O)c4c3=O)[C@H](O)[C@@H](O)[C@@H]2O)[C@H](O)[C@H](O)[C@H]1O	-0.575 ± 0.55
CC(C)CCC[C@@H](C)[C@H]1CC[C@H]2[C@@H]3CC=C4C[C@@H](O)CC[C@]4(C)[C@H]3CC[C@]12C	-0.87 ± 0.089
O=C(c1cccnc1)N1CCOCC1	-0.217 ± 0.94
COc1cc(NS(=O)(=O)c2ccc(N)cc2)ncn1	0.47 ± 0.61
NCC(O)CC(=O)O (centres undefined)	-0.332 ± 0.83
CN1C(=O)CC(C)(c2ccccc2)C1=O (centres undefined)	-0.314 ± 0.74
CCCCCCCCCc1ccc(OCCOCCOCCOCCOCCOCCOCCOCCOCCO)cc1	-3.66 ± 0.45
CCCCOc1ccc(CC(=O)NO)cc1	-0.625 ± 0.84
CCCCOc1ccc(OCCCN2CCOCC2)cc1	-0.434 ± 0.23

SMILES	mitochondrial oxygen consumption rate normalised
CC(=O)Oc1ccccc1C(=O)O	0.27 ± 0.45
CC(=O)Oc1ccccc1C(=O)Nc1ncc([N+](=O)[O-])s1	-2.45 ± 0.1
CC(=O)Nc1ncc([N+](=O)[O-])s1	0.857 ± 0.27
CN(C)[C@@H]1C(O)=C(C(N)=O)C(=O)[C@@]2(O)C(O)=C3C(=O)c4c(O)cccc4[C@@](C)(O)[C@H]3[C@H](O)[C@@H]12	0.305 ± 0.067
Cn1c(=O)c2[nH]c(Br)nc2n(C)c1=O	0.142 ± 0.29
O=C(CCBr)N1CCN(C(=O)CCBr)CC1 [Pipobroman]	-0.527 ± 1.4
O=C(CCBr)N1CCN(C(=O)CCBr)CC1	1.32 ± 1.1
CCC1(C)OC(=O)N(C)C1=O (centres undefined)	0.0479 ± 0.05
CN1C(C(=O)Nc2ccccn2)=C(O)c2sc(Cl)cc2S1(=O)=O	-0.183 ± 0.66
O=[N+]([O-])c1ccc(O)c2ncccc12	-2.21 ± 0.14
Oc1c(I)cc(I)c2cccnc12	0.968 ± 0.98
Oc1ccc(Cl)c2cccnc12	0.469 ± 0.61
CCCCCCCC/C=C\CCCCCCCC(=O)O.NCCO	-0.00915 ± 0.76
CC[C@H]1OC(=O)[C@H](C)[C@@H](O[C@H]2C[C@@](C)(OC)[C@@H](O)[C@H](C)O2)[C@H](C)[C@@H](O[C@@H]2O[C@H](C)C[C@H](N(C)C)[C@H]2O)[C@](C)(O)C[C@@H](C)[C@@H]2N[C@@H](COCCOC)O[C@H]([C@H]2C)[C@]1(C)O	-0.149 ± 0.29
CC[C@@]1(O)C(=O)OCc2c1cc1n(c2=O)Cc2cc3c(CN(C)C)c(O)ccc3nc2-1	-4.46 ± 0.19
CCc1c2c(nc3ccc(OC(=O)N4CCC(N5CCCCC5)CC4)cc13)-c1cc3c(c(=O)n1C2)COC(=O)[C@]3(O)CC	-1.11 and -2.18
CNC(=O)c1cc(Oc2ccc(NC(=O)Nc3ccc(Cl)c(C(F)(F)F)c3)cc2)ccn1	-2.31 ± 0.25
C#C[C@]1(OC(C)=O)CC[C@H]2[C@@H]3CCC4=CC(=NO)CC[C@@H]4[C@H]3CC[C@@]21CC (mixture of isomers)	1.1 ± 0.091
CC(C)(C)CC(=O)OCC(=O)[C@@]1(O)CC[C@H]2[C@@H]3CCC4=CC(=O)C=C[C@]4(C)[C@H]3[C@@H](O)C[C@@]21C	-0.63 ± 0.68
COc1cc([C@@H]2c3cc4c(cc3[C@@H](O[C@@H]3O[C@@H]5CO[C@@H](C)O[C@H]5[C@H](O)[C@H]3O)[C@H]3COC(=O)[C@H]23)OCO4)cc(OC)c1O	-1.53 ± 0.61

SMILES	mitochondrial oxygen consumption rate normalised
COc1cc([C@@H]2c3cc4c(cc3[C@@H](O[C@@H]3O[C@@H]5CO[C@@H](c6cccs6)O[C@H]5[C@H](O)[C@H]3O)[C@H]3COC(=O)[C@H]23)OCO4)cc(OC)c1O	-3.75 ± 0.66
COc1cc([C@@H]2c3cc4c(cc3[C@@H](O[C@@H]3O[C@@H]5CO[C@@H](C)O[C@H]5[C@H](O)[C@H]3O)[C@H]3COC(=O)[C@H]23)OCO4)cc(OC)c1O [Etoposide]	-0.0499 ± 0.023
Nc1ccc2cc3ccc(N)cc3nc2c1	-2.55 ± 0.27
Nc1c2ccccc2nc2ccccc12	-1.9 ± 0.35
O=C(OOC(=O)c1ccccc1)c1ccccc1	0.517 ± 0.52
Cc1ccc2c(Br)cc(Br)c(OC(=O)c3ccccc3)c2n1	-2.31 ± 0.47
O=C(Oc1cccc2cccnc12)c1ccccc1	-0.0234 ± 0.66
CCCCCCCCCCCCCCCC[N+](C)(C)CCN(Cc1ccc(OC)cc1)c1ncccn1	-2.13 ± 0.31
CO/N=C1\C[C@]2(C[C@@H]3C[C@@H](C/C=C(\C)C[C@@H](C)/C=C/C=C4\CO[C@@H]5[C@H](O)C(C)=C[C@@H](C(=O)O3)[C@]45O)O2)O[C@H](/C(C)=C/C(C)C)[C@H]1C	-0.513 ± 0.34
Cc1cccc(C)c1NC(=O)c1ccccc1C(=O)O	-0.418 ± 1.1
CCCCC(CC)CCC(CC(C)C)OS(=O)(=O)O (centres undefined)	0.745 ± 1.4
O.O.O=C([O-])CN(CCN(CC(=O)[O-])CC(=O)O)CC(=O)O.[Na+].[Na+]	1.52 ± 0.75
CC1(C)S[C@@H]2[C@H](NC(=O)Cc3ccccc3)C(=O)N2[C@H]1C(=O)O	-0.601 ± 0.075
COC(=O)Nc1nc2cc(C(=O)c3ccc(F)cc3)ccc2[nH]1	0.265 ± 0.4
CC(C)(C)NC[C@H](O)c1ccc(O)c(CO)c1	0.0168 ± 0.31
C[n+]1c2cc(N)ccc2cc2ccc(N)cc21	-4.5 ± 0.35
C=CCCCCCCCCC(=O)O	1.2 ± 0.61
Cc1c(C)c2c(c(C)c1O)CCC(C)(CCCC(C)CCCC(C)CCCC(C)C)O2 (stereo not drawn) [alpha-TOCHOPHEROL]	-0.681 ± 0.38
CC(=O)OCC(=O)[C@@]12OC(C)(C)O[C@@H]1C[C@H]1[C@@H]3C[C@H](F)C4=CC(=O)C=C[C@]4(C)[C@@]3(F)[C@@H](O)C[C@@]12C	0.605 ± 0.52
